Screening results from PubChem.
TDP1 cell CPT: qHTS for Inhibitors of human tyrosyl-DNA phosphodiesterase 1 (TDP1): qHTS in cells in presence of CPT. chicken DT40 Tdp1-/-;hTDP1 cells + 20 nM CPT, ATP luminescence, 48 h. Potency, µM (series often up to 46.2 µM), actives largely listed as inhibitors. AID 686979, 2013. 420,000 compounds, 12% hits; note: nearly all actives have a fitted effect of over 55% in size
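Chicken DT40 Tdp1-/- cells complemented with human TDP1, 400 cells/well, exposed to compounds plus 20 nM camptothecin for at least 48 h at 37 C; viability read as ATP content by CellTiter-Glo luminescence.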
HT1080 IDH1KD tx: qHTS for induction of synthetic lethality in tumor cells producing 2HG: qHTS for the HT-1080-IDH1KD cell line; HT-1080 IDH1 knockdown viability, ATP luminescence, 48 h; Potency, µM (titrated, usually from 46.1 µM), actives largely listed as cytotoxic; 360,000 compounds, 2% hits; AID 686971, 2013
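Cytotoxicity counter-line: IDH1KD HT-1080, 48 h, CellTiter-Glo. Curves classed by r2, magnitude and activity.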
IL1B secr inh: qHTS for Inhibitors of Inflammasome Signaling: IL-1-beta AlphaLISA Primary Screen. THP-1 LPS/ATP IL-1B secretion, AlphaLISA, 16 h; hits give low values. activity change, % at 57.5 µM. 360,000 compounds, 4.7% hits. AID 743279, 2014; in the data active = activity change below about -50%; inconclusive = mostly about -30% to -49%
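THP-1 cells pretreated 1 hr with compounds (up to 57.5 uM final), then stimulated with LPS (250 ng/mL final) plus ATP (1.25 mM final); secreted IL-1B measured by AlphaLISA after 16 hr, decreased signal indicating inhibition.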
12-LOX inh: Primary qHTS assay for inhibitors of human arachidonate 12S-lipoxygenase (ALOX12): Round 2; 580,000 compounds, 1.1% hits; purified 12hLO, xylenol orange hydroperoxide absorbance; Potency, µM (highest dose often 108 µM), hits mostly inhibitors
Target sequence (P18054 whole entry, looked up): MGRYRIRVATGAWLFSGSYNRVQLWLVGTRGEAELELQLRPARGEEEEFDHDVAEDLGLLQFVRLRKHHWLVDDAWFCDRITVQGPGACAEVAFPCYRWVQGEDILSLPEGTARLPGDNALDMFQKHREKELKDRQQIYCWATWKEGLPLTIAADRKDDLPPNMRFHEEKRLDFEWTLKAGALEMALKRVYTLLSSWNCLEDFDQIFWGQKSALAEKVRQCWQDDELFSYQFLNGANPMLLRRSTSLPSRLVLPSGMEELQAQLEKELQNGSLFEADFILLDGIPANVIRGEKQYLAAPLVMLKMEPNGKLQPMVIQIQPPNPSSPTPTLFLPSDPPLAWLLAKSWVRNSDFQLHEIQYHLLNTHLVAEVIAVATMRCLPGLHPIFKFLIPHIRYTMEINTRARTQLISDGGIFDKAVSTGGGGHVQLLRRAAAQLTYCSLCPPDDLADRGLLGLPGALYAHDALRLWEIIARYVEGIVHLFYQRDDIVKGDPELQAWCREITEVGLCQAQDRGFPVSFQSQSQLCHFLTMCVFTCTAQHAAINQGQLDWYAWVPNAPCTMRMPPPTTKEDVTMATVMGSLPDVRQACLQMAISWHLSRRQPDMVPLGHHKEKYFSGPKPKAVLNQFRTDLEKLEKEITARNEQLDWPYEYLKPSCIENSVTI
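Hydroperoxide product was detected by ferrous iron/xylenol orange as the 573 to 405 nm absorbance ratio. Arachidonic acid at 40 uM (final) was turned over for 30 min at room temperature by 150 nM human 12hLO, pH 7.0 Hepes buffer, after 15 min compound preincubation.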
HT1080-NT tox: qHTS for induction of synthetic lethality in tumor cells producing 2HG: qHTS for the HT-1080-NT fibrosarcoma cell line. Potency, µM (titrated, usually from 46.1 µM), most hits filed as cytotoxic. AID 686970, 2013. HT-1080-NT fibrosarcoma viability, CellTiter-Glo ATP luminescence, 48 h. 360,000 compounds, 1.6% hits;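 note: NT is the 2HG producing partner of a matched IDH1 knockdown line; nearly all actives have a fitted effect of over 55% in size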
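Compounds were tested in concentration-response format on HT-1080-NT cells for 48 hours at 37 degrees C. Cell viability came from CellTiter-Glo luminescence; curves were classified by r2, response magnitude and activity.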
DT40 TDP1 no CPT: qHTS for Inhibitors of human tyrosyl-DNA phosphodiesterase 1 (TDP1): qHTS in cells in absence of CPT | Potency, µM (highest dose often 46.2 µM), actives largely listed as inhibitors | AID 686978, 2013 | 420,000 compounds, 15% hits | DT40 Tdp1-/- hTDP1 cells, no CPT, ATP luminescence, 48 h; note: nearly all actives have a fitted effect of over 55% in size
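Compound effects on proliferation are scored in DT40 Tdp1-/-;hTDP1 cells in the absence of CPT. ATP levels (CellTiter-Glo luminescence) are recorded after a ≥48 hr, 37 °C incubation.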
Numbers stand for hits; i = inactive; ? = inconclusive; nt = not tested or not shown. Many of the other results were omitted from the sample, so hits are more common in it than they were. Unless noted, calls come from the whole dose curve; as a rule, active = well fitted curve in the direction sought with a large enough effect; inconclusive = small, poorly fitted or top-dose-only effect, or another doubt; inactive = no such curve, though single readings can be large; an effect the other way counts as inactive or inconclusive.

SMILES	TDP1 cell CPT	HT1080 IDH1KD tx	IL1B secr inh	12-LOX inh	HT1080-NT tox	DT40 TDP1 no CPT
CC1S/C(=C(\C#N)C(=O)NCc2ccco2)N(Cc2ccco2)C1=O (stereo unspecified)	8.2µM	i	i	i	i	?
CCOc1ccc(S(=O)(=O)c2cn(Cc3ccc(C)cc3)c3ccc(OC)cc3c2=O)cc1	?	nt	nt	i	nt	?
CC(/C=C\C=C\c1ccccc1)=N\NC(=O)c1cncc(Br)c1	7.3µM	i	i	?	i	7.3µM
C/C(=N\Nc1nc(C)cc(-c2ccccc2)n1)c1ccc(O)cc1	7.3µM	i	-74	i	10µM	4.6µM
COc1ccc(C(c2nnnn2C2CCCCC2)N2CCN(C/C=C/c3ccccc3)CC2)cc1 (stereo unspecified)	16µM	?	i	?	?	?
COc1ccc(-c2nnc(NC(=O)c3ccc([N+](=O)[O-])o3)o2)c(OC)c1	?	i	i	i	i	18µM
COc1ccc(NS(=O)(=O)c2ccc(C)c(C(=O)NCC(c3ccco3)N3CCCCC3)c2)cc1 (stereo unspecified)	?	i	i	i	i	?
CCn1c(CCn2c3ccccc3c3ccccc32)n[nH]c1=S	14.6µM	?	i	?	i	?
O=C(Nc1ccc(-c2cn3ccsc3n2)cc1)C1CC1	?	i	i	?	i	?
CCOc1cccc(C(=O)Nc2cccc(-c3nnc(-c4ccc(C)cc4)o3)c2)c1	18µM	i	i	?	i	?
COC(=O)CNC(=O)Cc1nn(C)c(=O)c2ccccc12	nt	nt	nt	i	nt	nt
Nc1c(Br)cc([N+](=O)[O-])cc1Br	nt	nt	nt	i	nt	nt
CCC(NC(=O)c1ccc(OC)cc1)c1ccccc1OC(F)F (stereo unspecified)	nt	nt	nt	i	nt	nt
NC(=O)[C@H](Cc1cccs1)NC(=O)C1=C[C@@H](NC(=O)c2cccnc2)[C@@H](O)[C@H](O)C1	nt	nt	nt	i	nt	nt
CCOCCn1ccc2c(OCC(=O)Nc3cccc(F)c3)cccc2c1=O	i	nt	nt	i	nt	?
Cn1nnnc1SC1=CS(=O)(=O)c2ccccc21	nt	nt	nt	i	nt	nt
NC(Cc1ccccc1)c1csc(NC(=O)Nc2ccccc2Oc2ccccc2)n1 (stereo unspecified)	i	?	?	?	?	21µM
O=C(O)CC[C@@H]1CN(C(=O)Cc2ccc(CO)cc2)CC[C@@H]1N1CCOCC1	nt	nt	nt	i	nt	nt
COc1ccc(/C=C/C(=O)Nc2ccc(C(N)=O)cc2)cc1OC	i	?	i	i	?	i
CC(=O)Nc1ccc(-c2ccnc3c2CC(C(=O)Nc2ccccc2)O3)cc1 (stereo unspecified)	4.6µM	18µM	i	i	?	5.8µM
COc1ccc(CNC(=O)NCC23CCCC=C2NC(=O)CC3)cc1 (stereo unspecified)	nt	nt	nt	i	nt	nt
CCCc1nnc2sc(-c3c[nH]c4ccccc34)nn12	nt	nt	nt	i	nt	nt
COc1cc(/C=N/NC(=O)c2cc(-c3cccs3)nc3ccccc23)ccc1O	9.2µM	?	i	i	i	9.2µM
COc1ccc(S(=O)(=O)NCC2CCC(C(=O)NCC(=O)NCc3ccccn3)CC2)cc1 (stereo unspecified)	nt	nt	nt	i	nt	nt
CC(C)=C1C2CCC1C1C(=O)N(c3ccc4c(c3)OCO4)C(=O)C21 (stereo unspecified)	i	i	i	i	i	i
SMILES	TDP1 cell CPT	HT1080 IDH1KD tx	IL1B secr inh	12-LOX inh	HT1080-NT tox	DT40 TDP1 no CPT
Cn1ncc2c(N3CCN(c4ccc(F)cc4)CC3)ncnc21	?	nt	nt	i	nt	18µM
O=C(N/N=C/c1ccc(Br)s1)c1cccc(Br)c1	nt	nt	nt	i	nt	nt
CC(C)(C)C(=O)Cn1cnc(C#N)n1	nt	nt	nt	i	nt	nt
Nc1c2c(nc3ccn(-c4ccccc4)c(=O)c13)CCCCC2	i	i	-58	i	i	?
COc1ccc(C(=O)n2nc(N)c3cc4ccc(C)cc4nc32)cc1OC	i	nt	nt	i	nt	i
Cc1ccc(OCCn2c(C3CC(=O)N(Cc4ccccc4)C3)nc3ccccc32)cc1 (stereo unspecified)	?	i	i	?	i	15µM
CN1CCC(N(C)S(=O)(=O)c2ccc(NC(=O)COc3cccc(C(F)(F)F)c3)cc2)CC1	?	i	-53	i	i	?
O=C(NCCc1nc(-c2ccccc2)no1)c1cc(=O)c2ccc(Br)cc2o1	nt	nt	nt	i	nt	nt
COc1ccc(S(=O)(=O)N2CCOC23CCN(S(=O)(=O)c2cc(C)ccc2C)CC3)cc1	21µM	i	i	i	i	?
